What all share (assay): NCI-60 one-dose screen, 48 h (100 = growth as untreated, 0 = no growth, -100 = all killed)
Settings in all cases: 10 µM unless noted

The test system of assay [1] is NCI-H23 lung.
In assay [2] the test system is NCI-H460 lung.
Assay [3] deals with 786-0 renal.
In assay [4] the test system is DU-145 prostate.
For assay [5], the system named is MDA-MB-231 breast.
In assay [6] the test system is SF-268 CNS.
The subject of assay [7] is SF-539 CNS.
Assay [8] has as its system M14 melanoma.
In assay [9] the test system is SNB-75 CNS.
For assay [10], the system named is PC-3 prostate.
The test system of assay [11] is UACC-62 melanoma.
Assay [12] relates to SK-MEL-28 melanoma.
The subject of assay [13] is ACHN renal.
The test system of assay [14] is OVCAR-5 ovarian.
Assay [15] relates to OVCAR-3 ovarian.
In assay [16] the test system is NCI/ADR-RES ovarian.
Assay [17] deals with SW-620 colon.
The subject of assay [18] is MCF7 breast.
Assay [19] concerns HCT-116 colon.
For assay [20], the system named is KM12 colon.

Each structure is given as a SMILES string. About 83,000 compounds went through this panel and 20% of them were active in at least one assay; those are over-represented in the sample as a whole.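 Step 1: grow cells in 96-well plates. Step 2: add test compound at a single concentration. Step 3: incubate 48 h. Step 4: record percent growth.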 Values without a mark were called inactive. The source made the active and inactive calls. Rule for the calls: active = growth percent below 10; inactive = the rest.

For `CC12CCC3C(CC=C4CC(O)CCC43C)C1C/C(=C\N1CCOCC1)C2=O` (stereo not given), the growth is 111% in assay [1]; 108% in assay [2]; 104% in assay [3]; 110% in [4]; 106% in assay [5]; 109% in assay [6]. Besides, the growth is 108% in [7]; 112% in assay [8]; 83.5% in assay [9]; 96.4% in assay [10]; 104% in assay [11]; 106% in assay [12]. Also, the growth is 99.6% in assay [13]; 98.1% in [14]; 116% in assay [15]; 106% in assay [16]; 105% in assay [17]; 92.2% in [18]. Also, the growth in assay [19] is 101%; in [20], 108%.
Consider `CC1CC=CCC12C(=O)NC(=S)NC2=O` (stereo not given), for which the growth is 113% in [1]; 106% in assay [2]; 107% in assay [3]; 122% in assay [4]; 117% in [5]; 115% in assay [6]. Also, the growth in assay [7] is 98.8%; in assay [8], 114%; in [9], 81.4%; in assay [10], 98.4%; in [11], 105%; in assay [12], 101%. The growth in assay [13] was 106%; in assay [14] it was 103%; in assay [15], 118%; in assay [16], 113%; in assay [17], 104%; in [18], 105%. Also, the growth in assay [19] was 108%; in [20] it was 116%.
As to `CCOc1ccc(C(O)CN(C)Cc2ccccc2)cc1Cl` (stereo not given), the growth in assay [1] is 91.3%; in [2], 102%; in [3] it was 100%; in assay [4] it was 103%; in assay [5], 93.6%; in [6] it was 95.5%. Moreover, the growth in assay [7] was 108%; in assay [8], 96%; in assay [9], 92.9%; in [10], 89.3%; in assay [11], 96.4%; in assay [12], 98.5%. Moreover, the growth is 109% in assay [13]; 102% in [14]; 99.7% in assay [15]; 99.4% in [16]; 98.5% in [17]; 98.6% in assay [18]. For the same molecule, the growth in assay [19] was 101%; in assay [20] it was 100%.
In the case of `C[CH2][Pb]([CH2]C)([CH2]C)[O]C(=O)COC`, the growth was -2.61% (active) in assay [1]; 3.94% (active) in [2]; -46.4% (active) in assay [3]; 10.3% in assay [4]; 8.7% (active) in assay [5]; -14.8% (active) in assay [6]. In addition, the growth in [7] was -41.8% (active); in assay [8], 9.74% (active); in assay [9], -4.45% (active); in assay [10], 14.1%; in [11], 19.3%; in [12] it was 18.2%. In addition, the growth in [13] is 12.7%; in [14], -4.48% (active); in [15], -3.39% (active); in assay [16] it was 4.13% (active); in assay [17], -28.3% (active); in assay [18], 0.034% (active). Also, the results for the growth in assay [19] and in [20] were -29.7% (active) and 5.08% (active), respectively.
Take `C[CH2][Pb]([CH2]C)([CH2]C)[O]C(=O)COc1ccccc1`: the growth is -6.75% (active) in assay [1]; 4.05% (active) in assay [2]; -22% (active) in [3]; -6.43% (active) in assay [4]; 20.1% in assay [5]; -10.1% (active) in assay [6]. Further, the growth is -21.8% (active) in assay [7]; 14.6% in [8]; 4.45% (active) in [9]; 20.3% in assay [10]; 25.3% in assay [11]; 28.3% in assay [12]. Also, the growth in assay [13] was 11.5%; in [14] it was -5.58% (active); in assay [15], -2.95% (active); in assay [16] it was 2.79% (active); in [17], 6.03% (active); in assay [18], 0.688% (active). For the same molecule, the growth was 4.13% (active) in [19] and 1.59% (active) in assay [20].
Consider `O=C(CF)N(O)c1ccc(/C=C/c2ccccc2)cc1`, for which the growth in assay [1] is 60.7%; in assay [2], 13%; in assay [3], 8.73% (active); in [4] it was 1.13% (active); in assay [5] it was 73.4%; in [6] it was 42.5%. Besides, the growth in assay [7] is 36.2%; in assay [8] it was 43.2%; in [9], 70.9%; in assay [10], 62.3%; in [11], 23.4%; in [12] it was 99.9%. Also, the growth in [13] is 13.9%; in assay [14], 82.6%; in [15], 23.9%; in assay [16], 44.1%; in assay [17] it was 56.5%; in [18], 16.5%. Besides, the values for the growth in assay [19] and in assay [20] were 11.5% and 69.5%, respectively.
Turning to `COc1ccc(/C=C(/C(=O)N2CCCC2)c2cc(OC)c(OC)c(OC)c2)cc1N`, the growth was 41.7% in assay [1]; 13.5% in assay [2]; 24.5% in [3]; 24.6% in assay [4]; 62% in assay [5]; 47.5% in [6]. For the same molecule, the growth in [7] was 3.13% (active); in [8], 11.7%; in [9] it was -12.2% (active); in assay [10] it was 14.5%; in [11], 41.5%; in assay [12], 60.9%. The growth in [13] was 45.2%; in [14], 54.5%; in assay [15], 0.49% (active); in assay [16], 68.2%; in [17] it was 25.6%; in [18], 14.2%. In addition, the growth in assay [19] was 23.5%; in [20] it was 14.8%.
As to `CC(C)OC(=S)[S-].[Au+].c1ccc([PH+](c2ccccc2)c2ccccc2)cc1`, the growth was 42.4% in assay [1]; 79.5% in assay [2]; 2.78% (active) in assay [3]; 50% in assay [4]; -14.3% (active) in assay [5]; 18.2% in [6]. The growth is 7.83% (active) in assay [7]; 11.5% in assay [8]; 18.5% in assay [9]; 42.9% in assay [10]; 0.794% (active) in assay [11]; 16.5% in assay [12]. The growth in [13] was 0.723% (active); in assay [14] it was 73.9%; in assay [15], -43% (active); in assay [16] it was 67.6%; in assay [17] it was -59.2% (active); in [18] it was 2.73% (active). The results for the growth in [19] and in assay [20] were 13.9% and 69.4%, respectively.

These data come from PubChem BioAssay (NCI).
